Among the data in the OligoGym collection are sensor-assay potency score (higher = more potent) values, retold here.
Further: reference of the scale not given here.

One assay deals with DNAJC8. The assay can be described thus: pooled miR-30 sensor sort-seq; sequence = guide strand. As to conditions: shRNA.
TTTCTTGAGCTTCAATCTCTTC yielded a sensor-assay potency score (higher = more potent) of -0.98. On the same count and under the same terms, the figure for TTTTTCTTGAGCTTCAATCTCT is 0.129; for TTTCACAGTGTGTTCCACGTAT it is 0.15. The same measure, in the same setting: the figure for TTGTCGTTTCCTTTCATGCATC is -1.33; for TTGAGCTTCAATCTCTTCTTCC it is 0.0915. The same measure, in the same setting: in the case of TGTAACTTCAGGATCTATCTGA it was 0.809; in that of TTGGCTTGGAAGTTTCGCCAGC, -0.414.

The target of another assay is DNAL4. The description is as above. As to conditions: shRNA.
For the sequence TTGTCTCTTTGATCATCTTGGC, the sensor-assay potency score (higher = more potent) was -0.232. On the same count and under the same terms, in the case of ACTTCTTGTCCATTGTCTCTTT it was -0.545; in that of TCGTGGGTGATCTCAAACCCAA, -1.47. For TCTGCAGTCGCTTATAATCAGC, the sensor-assay potency score (higher = more potent) is -1.4.

The sequence TCTTTGATCATCTTGGCGGCGC yielded a sensor-assay potency score (higher = more potent) of -0.0929. The sequence TATATAAATAAGACCGCTGTGT showed a sensor-assay potency score (higher = more potent) of -0.264. Same read-out and setting: the figure for TAGAGGAGGTTCTTCACCTCGT is 0.0799; for TCTCTTTGATCATCTTGGCGGC it is -0.315; for ATAATCAGCCTCATCTTTCTTC it is 0.738. Still for that read-out and setting: in the case of ATTGTCTCTTTGATCATCTTGG it was 0.417; in that of TTGTTGTTGGAGAATTTCTCAC, -0.596.

A further assay addresses DNASE2B. The assay is described as above. As to conditions: shRNA.
TAGGTCTCCAATACATGTCCAG: the sensor-assay potency score (higher = more potent) was -0.704. As for TTCTGTTAACAAGTGTGTCTTC, the sensor-assay potency score (higher = more potent) is -0.13. In the case of TTGAACTCTGTTCCACAGCAGT, the sensor-assay potency score (higher = more potent) is -0.963. With TACTCTTAGAGGCATATGCTTC, the sensor-assay potency score (higher = more potent) was -0.938. The same measure, in the same setting: in the case of ATAATCATAGCCTTCTTCCGGA it was 0.631; in that of TATAGCTGTTGTAATGTCCTTC, 0.757. TTTTATATTGTAGACATGGTAA showed a sensor-assay potency score (higher = more potent) of -1.07. Still for that read-out and setting: in the case of TTTAATTGCTTTTATATTGTAG it was -0.233; in that of TTGTATATTAGATAGGCTGTGT, 0.0611; in that of TCTAGTTGTAGAGTCTAGGTAC, 0.705. The sequence TTGGTGTGTCCATACTTTCTGC had a sensor-assay potency score (higher = more potent) of -0.698. The same measure, in the same setting: the figure for TAACAAGTGTGTCTTCAGCCGT is -0.785.

For another assay, the target named is DNMT3L. The assay is described as above. As to conditions: shRNA.
With TGGAACTGGAACAGGTACCAGC, the sensor-assay potency score (higher = more potent) was -1.35.

TTGGTACCCGTCATCGTCGTAC showed a sensor-assay potency score (higher = more potent) of -0.554. Same read-out and setting: in the case of TGTGACATCAACCACATGCTTC it was -0.297.

The sequence TTCTGTTGAAAAATACTTGAAA came in with a sensor-assay potency score (higher = more potent) of -0.77. The same measure, in the same setting: in the case of TATGCAATAAGATCTCTGCCTG it was -0.0706; in that of TTGAAATATTCTCTTAGGGGGA, -0.387; in that of TATATTTCGCTGGTTAGCCTTG, -0.491.

With AATACTTGAAATATTCTCTTAG, the sensor-assay potency score (higher = more potent) was found to be 0.0137.

AACTGGAACAGGTACCAGCTGG registered a sensor-assay potency score (higher = more potent) of -0.764. On the same count and under the same terms, the figure for ATGTCTTCTATATTTCGCTGGT is -0.668.
